# Measurements from article PMC7862700, “An all-to-all approach to the identification of sequence-specific readers for epigenetic DNA modifications on cytosine”.
# Assays:
# Assay in all cases: DAPPL (digital affinity profiling via proximity ligation, sequencing); 10 mM Tris-HCl pH 7.5, 50 mM NaCl, 1 mM DTT, 4% glycerol, room temperature, 30 min; GST-TFs on glutathione beads, 16-mer random dsDNA library, 0.1% formaldehyde crosslink after washing; high values mean tight binding
# FLI1 = target: T1, FLI1 (Homo sapiens, UniProt Q01543 1-452); settings: protein: recombinant; tags: N-terminal GST; dsDNA, one strand shown
# T1 sequence: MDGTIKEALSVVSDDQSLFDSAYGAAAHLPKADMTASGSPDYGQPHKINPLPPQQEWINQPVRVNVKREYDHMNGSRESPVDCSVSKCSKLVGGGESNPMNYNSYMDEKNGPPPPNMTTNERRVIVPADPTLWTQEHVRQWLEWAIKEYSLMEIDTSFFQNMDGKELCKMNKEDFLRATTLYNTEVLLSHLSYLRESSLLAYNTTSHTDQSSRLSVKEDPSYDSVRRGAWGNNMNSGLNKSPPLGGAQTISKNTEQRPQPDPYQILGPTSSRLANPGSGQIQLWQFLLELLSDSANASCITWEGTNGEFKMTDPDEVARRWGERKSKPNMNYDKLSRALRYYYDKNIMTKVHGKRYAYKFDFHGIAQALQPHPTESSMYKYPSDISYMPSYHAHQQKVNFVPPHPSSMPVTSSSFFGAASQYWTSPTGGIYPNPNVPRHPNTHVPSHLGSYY
# Method in brief: (§1)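 Pools of DNA-barcoded human transcription factors, expressed in yeast as GST fusions on glutathione beads and combined with a tag-only sample, were incubated with 200 nmole of a 16-mer random double-stranded DNA library. Incubation took 30 min at room temperature in Tris/NaCl/DTT/glycerol buffer and was followed by washing, 0.1% formaldehyde crosslinking, proximity ligation (BsaI/T4 ligase, 1 h, 37 °C), PCR amplification and sequencing on an Illumina NextSeq500. Binding signal is the ratio of a hexamer's read frequency for a factor to its frequency for the tag-only sample.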
# ELK1 = target: T2, ELK1 (Homo sapiens, UniProt P19419 1-428); settings: protein: recombinant; tags: N-terminal GST; dsDNA, one strand shown
# T2 sequence: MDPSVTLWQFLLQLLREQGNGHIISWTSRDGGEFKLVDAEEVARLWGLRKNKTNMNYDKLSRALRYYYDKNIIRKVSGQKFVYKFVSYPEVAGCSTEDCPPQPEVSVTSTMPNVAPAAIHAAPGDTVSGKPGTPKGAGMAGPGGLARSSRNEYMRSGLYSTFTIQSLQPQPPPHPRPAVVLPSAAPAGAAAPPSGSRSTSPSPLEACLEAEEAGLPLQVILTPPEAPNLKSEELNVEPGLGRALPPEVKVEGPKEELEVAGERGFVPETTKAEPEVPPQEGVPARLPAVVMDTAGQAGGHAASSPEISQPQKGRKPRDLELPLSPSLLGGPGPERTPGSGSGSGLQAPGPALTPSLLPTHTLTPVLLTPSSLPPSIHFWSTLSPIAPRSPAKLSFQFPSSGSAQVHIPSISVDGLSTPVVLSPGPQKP
# Method in brief: as §1
# GABPA = target: T3, GABPA (Homo sapiens, UniProt Q06546 1-454); settings: protein: recombinant; tags: N-terminal GST; dsDNA, one strand shown
# T3 sequence: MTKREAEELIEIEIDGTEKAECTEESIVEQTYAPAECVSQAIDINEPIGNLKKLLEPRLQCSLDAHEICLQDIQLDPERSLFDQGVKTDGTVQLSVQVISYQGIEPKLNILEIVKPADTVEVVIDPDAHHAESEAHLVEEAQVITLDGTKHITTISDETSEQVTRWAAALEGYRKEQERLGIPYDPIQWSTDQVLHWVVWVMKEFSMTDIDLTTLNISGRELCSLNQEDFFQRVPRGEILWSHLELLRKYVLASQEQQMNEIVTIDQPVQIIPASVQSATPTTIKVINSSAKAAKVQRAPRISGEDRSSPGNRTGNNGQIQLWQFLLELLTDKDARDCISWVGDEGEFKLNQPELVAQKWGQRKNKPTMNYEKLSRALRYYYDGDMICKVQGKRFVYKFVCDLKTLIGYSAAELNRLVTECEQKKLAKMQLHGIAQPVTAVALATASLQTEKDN
# Method in brief: as §1
# ERG = target: T4, ERG (Homo sapiens, UniProt P11308 1-479); settings: protein: recombinant; tags: N-terminal GST; dsDNA, one strand shown
# T4 sequence: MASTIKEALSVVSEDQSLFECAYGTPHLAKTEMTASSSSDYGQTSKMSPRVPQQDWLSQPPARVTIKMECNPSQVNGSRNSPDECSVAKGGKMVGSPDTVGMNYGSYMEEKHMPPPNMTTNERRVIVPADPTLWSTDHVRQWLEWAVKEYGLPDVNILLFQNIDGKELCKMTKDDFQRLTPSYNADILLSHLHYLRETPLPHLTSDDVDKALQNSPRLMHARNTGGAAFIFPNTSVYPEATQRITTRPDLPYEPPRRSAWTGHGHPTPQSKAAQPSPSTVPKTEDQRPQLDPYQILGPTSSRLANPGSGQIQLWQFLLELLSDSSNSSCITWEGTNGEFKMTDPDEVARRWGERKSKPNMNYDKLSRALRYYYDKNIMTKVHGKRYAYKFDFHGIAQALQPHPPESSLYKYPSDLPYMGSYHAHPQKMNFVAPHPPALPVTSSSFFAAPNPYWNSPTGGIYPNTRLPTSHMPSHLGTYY
# Method in brief: as §1
# ELF1 = ELF1 (Homo sapiens, UniProt P32519 1-619); settings: protein: recombinant; tags: N-terminal GST; dsDNA, one strand shown
# Method in brief: as §1
# EHF = target: T5, EHF (Homo sapiens, UniProt Q9NZC4 1-300); settings: protein: recombinant; tags: N-terminal GST; dsDNA, one strand shown
# T5 sequence: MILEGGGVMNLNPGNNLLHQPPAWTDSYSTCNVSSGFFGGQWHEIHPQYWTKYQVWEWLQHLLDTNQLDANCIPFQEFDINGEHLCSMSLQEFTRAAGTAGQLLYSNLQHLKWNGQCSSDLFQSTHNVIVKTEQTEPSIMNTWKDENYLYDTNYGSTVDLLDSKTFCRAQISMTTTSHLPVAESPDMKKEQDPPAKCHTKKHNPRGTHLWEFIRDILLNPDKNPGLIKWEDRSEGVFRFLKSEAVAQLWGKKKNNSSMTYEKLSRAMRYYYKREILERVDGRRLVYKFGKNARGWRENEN
# Method in brief: as §1
# SPI1 = SPI1 (Homo sapiens, UniProt P17947 1-270); settings: protein: recombinant; tags: N-terminal GST; dsDNA, one strand shown
# Method in brief: as §1
# SPIB = SPIB (Homo sapiens, UniProt Q01892 1-262); settings: protein: recombinant; tags: N-terminal GST; dsDNA, one strand shown
# Method in brief: as §1
# ELK3 = target: T6, ELK3 (Homo sapiens, UniProt P41970 1-407); settings: protein: recombinant; tags: N-terminal GST; dsDNA, one strand shown
# T6 sequence: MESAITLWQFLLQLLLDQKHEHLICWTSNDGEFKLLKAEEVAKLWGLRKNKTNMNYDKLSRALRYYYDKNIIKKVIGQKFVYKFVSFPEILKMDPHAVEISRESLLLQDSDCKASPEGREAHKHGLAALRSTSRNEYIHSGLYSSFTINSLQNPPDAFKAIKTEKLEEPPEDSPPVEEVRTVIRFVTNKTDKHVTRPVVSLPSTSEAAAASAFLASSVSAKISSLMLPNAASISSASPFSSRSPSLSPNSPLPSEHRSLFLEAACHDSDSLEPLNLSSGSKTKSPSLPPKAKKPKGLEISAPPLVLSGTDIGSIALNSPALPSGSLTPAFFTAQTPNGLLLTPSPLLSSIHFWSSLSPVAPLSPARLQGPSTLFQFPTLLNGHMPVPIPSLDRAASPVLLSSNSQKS
# Method in brief: as §1
# FEV = target: T7, FEV (Homo sapiens, UniProt Q99581 1-238); settings: protein: recombinant; tags: N-terminal GST; dsDNA, one strand shown
# T7 sequence: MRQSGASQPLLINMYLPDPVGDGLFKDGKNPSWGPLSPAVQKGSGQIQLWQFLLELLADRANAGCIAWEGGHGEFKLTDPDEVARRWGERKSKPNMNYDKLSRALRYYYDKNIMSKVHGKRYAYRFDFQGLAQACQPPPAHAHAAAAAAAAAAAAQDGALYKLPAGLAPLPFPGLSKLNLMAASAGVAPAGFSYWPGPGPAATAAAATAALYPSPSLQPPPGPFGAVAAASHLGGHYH
# Method in brief: as §1
# ETV5 = ETV5 (Homo sapiens, UniProt P41161 1-510); settings: protein: recombinant; tags: N-terminal GST; dsDNA, one strand shown
# Method in brief: as §1
# HSF1 = HSF1 (Homo sapiens, UniProt Q00613 1-529); settings: protein: recombinant; tags: N-terminal GST; chain copies: 3; dsDNA, one strand shown
# Method in brief: as §1
# SPIC = target: T8, SPIC (Homo sapiens, UniProt Q8N5J4 1-248); settings: protein: recombinant; tags: N-terminal GST; dsDNA, one strand shown
# T8 sequence: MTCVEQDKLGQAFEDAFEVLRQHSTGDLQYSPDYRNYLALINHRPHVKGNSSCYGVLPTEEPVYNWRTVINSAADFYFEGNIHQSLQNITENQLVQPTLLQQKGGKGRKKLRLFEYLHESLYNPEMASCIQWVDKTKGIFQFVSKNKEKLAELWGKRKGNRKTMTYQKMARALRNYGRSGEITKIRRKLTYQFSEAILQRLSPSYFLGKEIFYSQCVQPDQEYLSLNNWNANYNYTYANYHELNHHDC
# Method in brief: as §1
# ELF4 = ELF4 (Homo sapiens, UniProt Q99607 1-663); settings: protein: recombinant; tags: N-terminal GST; dsDNA, one strand shown
# Method in brief: as §1
# ELK4 = target: T9, ELK4 (Homo sapiens, UniProt P28324-2 1-405); settings: protein: recombinant; tags: N-terminal GST; dsDNA, one strand shown
# T9 sequence: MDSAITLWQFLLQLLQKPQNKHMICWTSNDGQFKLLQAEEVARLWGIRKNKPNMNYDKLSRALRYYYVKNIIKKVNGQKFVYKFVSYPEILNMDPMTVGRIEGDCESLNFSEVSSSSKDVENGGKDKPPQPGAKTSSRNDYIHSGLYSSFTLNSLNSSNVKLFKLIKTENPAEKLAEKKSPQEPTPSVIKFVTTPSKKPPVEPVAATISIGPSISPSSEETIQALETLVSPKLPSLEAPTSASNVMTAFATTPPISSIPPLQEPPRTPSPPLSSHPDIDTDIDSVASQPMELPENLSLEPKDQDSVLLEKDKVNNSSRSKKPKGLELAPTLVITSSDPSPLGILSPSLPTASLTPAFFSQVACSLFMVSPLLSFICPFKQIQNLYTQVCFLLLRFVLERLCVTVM
# Method in brief: as §1
# ETV2 = target: T10, ETV2 (Homo sapiens, UniProt O00321 1-342); settings: protein: recombinant; tags: N-terminal GST; dsDNA, one strand shown
# T10 sequence: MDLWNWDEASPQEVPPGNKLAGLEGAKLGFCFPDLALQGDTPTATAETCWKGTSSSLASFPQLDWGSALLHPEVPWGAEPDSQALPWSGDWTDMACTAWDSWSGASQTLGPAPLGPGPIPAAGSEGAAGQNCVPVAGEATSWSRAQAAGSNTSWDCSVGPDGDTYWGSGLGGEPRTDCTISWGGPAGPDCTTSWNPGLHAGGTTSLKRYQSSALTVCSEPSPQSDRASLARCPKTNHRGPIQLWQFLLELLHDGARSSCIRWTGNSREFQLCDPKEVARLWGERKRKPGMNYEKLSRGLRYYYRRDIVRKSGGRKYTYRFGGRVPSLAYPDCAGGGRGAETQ
# Method in brief: as §1
# ELF3 = target: T11, ELF3 (Homo sapiens, UniProt P78545 1-371); settings: protein: recombinant; tags: N-terminal GST; dsDNA, one strand shown
# T11 sequence: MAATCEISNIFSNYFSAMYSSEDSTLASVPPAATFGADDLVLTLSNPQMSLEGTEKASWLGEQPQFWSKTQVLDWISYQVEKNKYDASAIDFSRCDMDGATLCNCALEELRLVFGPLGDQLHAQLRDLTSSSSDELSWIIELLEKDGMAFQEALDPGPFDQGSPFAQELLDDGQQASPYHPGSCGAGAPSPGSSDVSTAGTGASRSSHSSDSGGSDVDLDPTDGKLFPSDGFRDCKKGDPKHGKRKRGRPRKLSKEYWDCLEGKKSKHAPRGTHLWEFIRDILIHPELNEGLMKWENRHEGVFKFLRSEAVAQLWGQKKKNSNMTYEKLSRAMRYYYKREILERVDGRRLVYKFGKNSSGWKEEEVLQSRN
# Method in brief: as §1
# CRX = CRX (Homo sapiens, UniProt O43186 1-299); settings: protein: recombinant; tags: N-terminal GST; dsDNA, one strand shown
# Method in brief: as §1
# ETV1 = ETV1 (Homo sapiens, UniProt P50549 1-477); settings: protein: recombinant; tags: N-terminal GST; dsDNA, one strand shown
# Method in brief: as §1
# Sequence of ELF1 (P32519 whole entry): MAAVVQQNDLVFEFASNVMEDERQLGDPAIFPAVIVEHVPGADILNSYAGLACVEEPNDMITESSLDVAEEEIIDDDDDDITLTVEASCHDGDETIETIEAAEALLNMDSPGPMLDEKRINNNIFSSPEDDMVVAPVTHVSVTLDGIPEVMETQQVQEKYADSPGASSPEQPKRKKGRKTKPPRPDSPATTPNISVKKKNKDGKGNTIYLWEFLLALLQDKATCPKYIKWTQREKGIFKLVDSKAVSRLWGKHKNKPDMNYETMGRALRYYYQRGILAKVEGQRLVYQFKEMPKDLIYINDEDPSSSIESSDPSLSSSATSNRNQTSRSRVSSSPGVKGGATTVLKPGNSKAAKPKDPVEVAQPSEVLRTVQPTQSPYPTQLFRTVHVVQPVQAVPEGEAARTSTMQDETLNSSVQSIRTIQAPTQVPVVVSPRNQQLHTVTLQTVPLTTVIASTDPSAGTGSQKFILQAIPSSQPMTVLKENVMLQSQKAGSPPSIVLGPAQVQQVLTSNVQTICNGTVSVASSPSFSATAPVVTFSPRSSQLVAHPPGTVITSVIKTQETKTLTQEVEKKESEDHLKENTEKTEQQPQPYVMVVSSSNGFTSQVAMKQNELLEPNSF
# Sequence of ELF4 (Q99607 whole entry): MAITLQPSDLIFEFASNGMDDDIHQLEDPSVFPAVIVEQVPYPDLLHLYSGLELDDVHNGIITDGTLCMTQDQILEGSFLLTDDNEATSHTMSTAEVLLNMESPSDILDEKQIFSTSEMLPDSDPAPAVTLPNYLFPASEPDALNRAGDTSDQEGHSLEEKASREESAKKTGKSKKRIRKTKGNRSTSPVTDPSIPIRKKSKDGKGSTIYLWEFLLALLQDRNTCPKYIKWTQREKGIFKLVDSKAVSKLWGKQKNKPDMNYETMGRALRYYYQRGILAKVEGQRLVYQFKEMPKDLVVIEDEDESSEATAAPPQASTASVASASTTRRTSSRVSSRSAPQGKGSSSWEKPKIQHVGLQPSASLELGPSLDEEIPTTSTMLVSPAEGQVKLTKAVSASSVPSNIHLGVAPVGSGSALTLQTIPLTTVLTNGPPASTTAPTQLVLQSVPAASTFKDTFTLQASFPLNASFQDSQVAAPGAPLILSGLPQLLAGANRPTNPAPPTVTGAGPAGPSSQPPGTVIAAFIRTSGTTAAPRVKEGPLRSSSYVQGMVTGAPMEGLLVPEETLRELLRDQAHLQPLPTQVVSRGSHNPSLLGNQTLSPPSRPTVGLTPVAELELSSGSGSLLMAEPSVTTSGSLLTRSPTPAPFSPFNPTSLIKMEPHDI
# Sequence of SPIB (Q01892 whole entry): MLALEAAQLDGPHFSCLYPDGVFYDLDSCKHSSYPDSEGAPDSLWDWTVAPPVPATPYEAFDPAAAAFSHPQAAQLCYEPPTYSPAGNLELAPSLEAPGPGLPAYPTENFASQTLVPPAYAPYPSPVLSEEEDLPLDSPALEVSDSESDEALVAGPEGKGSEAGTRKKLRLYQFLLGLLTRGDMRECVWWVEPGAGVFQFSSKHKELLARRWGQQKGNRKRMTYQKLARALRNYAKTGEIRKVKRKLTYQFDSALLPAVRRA
# Sequence of ETV1 (P50549 whole entry): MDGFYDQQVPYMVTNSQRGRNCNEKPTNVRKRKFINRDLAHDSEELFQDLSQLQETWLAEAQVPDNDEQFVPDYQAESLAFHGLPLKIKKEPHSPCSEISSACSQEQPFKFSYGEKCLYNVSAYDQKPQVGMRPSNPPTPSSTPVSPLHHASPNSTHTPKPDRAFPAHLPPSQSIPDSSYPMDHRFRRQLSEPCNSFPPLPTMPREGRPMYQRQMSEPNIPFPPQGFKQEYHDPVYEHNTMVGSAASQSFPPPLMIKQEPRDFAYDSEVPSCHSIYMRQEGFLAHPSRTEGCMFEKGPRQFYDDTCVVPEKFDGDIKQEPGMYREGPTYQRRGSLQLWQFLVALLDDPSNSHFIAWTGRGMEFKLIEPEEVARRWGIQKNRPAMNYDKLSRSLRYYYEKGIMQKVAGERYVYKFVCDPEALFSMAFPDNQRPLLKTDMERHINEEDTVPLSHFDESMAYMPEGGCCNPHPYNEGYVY
# Sequence of ETV5 (P41161 whole entry): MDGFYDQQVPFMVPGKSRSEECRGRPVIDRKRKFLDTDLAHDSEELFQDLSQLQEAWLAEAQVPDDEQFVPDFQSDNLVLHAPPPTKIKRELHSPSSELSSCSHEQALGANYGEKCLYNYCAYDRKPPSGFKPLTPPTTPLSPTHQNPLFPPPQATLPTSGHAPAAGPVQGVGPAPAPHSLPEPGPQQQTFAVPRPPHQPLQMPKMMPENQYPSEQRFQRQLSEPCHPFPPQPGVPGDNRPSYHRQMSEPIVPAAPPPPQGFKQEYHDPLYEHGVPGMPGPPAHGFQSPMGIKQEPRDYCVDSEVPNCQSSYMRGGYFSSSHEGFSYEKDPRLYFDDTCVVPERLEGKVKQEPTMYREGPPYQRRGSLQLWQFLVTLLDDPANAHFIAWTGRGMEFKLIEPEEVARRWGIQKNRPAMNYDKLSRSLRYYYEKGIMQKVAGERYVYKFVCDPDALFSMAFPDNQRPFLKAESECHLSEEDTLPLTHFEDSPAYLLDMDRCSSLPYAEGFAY
# Sequence of CRX (O43186 whole entry): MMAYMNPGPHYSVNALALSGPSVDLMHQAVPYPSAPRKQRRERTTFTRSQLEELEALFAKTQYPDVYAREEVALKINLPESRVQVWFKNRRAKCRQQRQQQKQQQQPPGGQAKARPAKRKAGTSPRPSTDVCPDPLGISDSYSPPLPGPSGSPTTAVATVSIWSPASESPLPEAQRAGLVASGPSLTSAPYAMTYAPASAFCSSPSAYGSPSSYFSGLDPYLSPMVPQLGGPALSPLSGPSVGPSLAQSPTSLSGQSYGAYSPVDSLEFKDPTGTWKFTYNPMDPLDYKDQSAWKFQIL
# Sequence of HSF1 (Q00613 whole entry): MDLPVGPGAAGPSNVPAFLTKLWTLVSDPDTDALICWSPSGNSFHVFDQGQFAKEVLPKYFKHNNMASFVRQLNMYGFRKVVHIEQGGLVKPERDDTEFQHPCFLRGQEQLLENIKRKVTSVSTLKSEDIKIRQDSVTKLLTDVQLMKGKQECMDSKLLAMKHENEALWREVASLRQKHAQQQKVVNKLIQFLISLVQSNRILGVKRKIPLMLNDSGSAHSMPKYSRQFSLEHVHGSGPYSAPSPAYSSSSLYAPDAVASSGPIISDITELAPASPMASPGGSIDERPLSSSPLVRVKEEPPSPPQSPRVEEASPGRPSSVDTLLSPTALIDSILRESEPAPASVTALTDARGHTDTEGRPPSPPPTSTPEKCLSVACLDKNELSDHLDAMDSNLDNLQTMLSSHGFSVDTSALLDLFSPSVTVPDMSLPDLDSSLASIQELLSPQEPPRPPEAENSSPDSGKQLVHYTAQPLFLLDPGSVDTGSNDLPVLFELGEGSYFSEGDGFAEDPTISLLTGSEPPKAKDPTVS
sequence,measurement,setting,value
TCATTC,binding signal,FLI1,"1.27 fold enrichment (6-mer frequency, TF over GST control)"
same,binding signal,ELK1,"1.22 fold enrichment (6-mer frequency, TF over GST control)"
same,binding signal,GABPA,"1.26 fold enrichment (6-mer frequency, TF over GST control)"
same,binding signal,ERG,"1.27 fold enrichment (6-mer frequency, TF over GST control)"
same,binding signal,ELF1,"1.28 fold enrichment (6-mer frequency, TF over GST control)"
same,binding signal,EHF,"1.17 fold enrichment (6-mer frequency, TF over GST control)"
same,binding signal,SPI1,"1.24 fold enrichment (6-mer frequency, TF over GST control)"
same,binding signal,SPIB,"1.19 fold enrichment (6-mer frequency, TF over GST control)"
same,binding signal,ELK3,"1.28 fold enrichment (6-mer frequency, TF over GST control)"
same,binding signal,FEV,"1.19 fold enrichment (6-mer frequency, TF over GST control)"
same,binding signal,ETV5,"1.19 fold enrichment (6-mer frequency, TF over GST control)"
same,binding signal,HSF1,"1.5 fold enrichment (6-mer frequency, TF over GST control)"
same,binding signal,SPIC,"1.13 fold enrichment (6-mer frequency, TF over GST control)"
same,binding signal,ELF4,"1.26 fold enrichment (6-mer frequency, TF over GST control)"
same,binding signal,ELK4,"1.34 fold enrichment (6-mer frequency, TF over GST control)"
same,binding signal,ETV2,"1.27 fold enrichment (6-mer frequency, TF over GST control)"
same,binding signal,ELF3,"1.2 fold enrichment (6-mer frequency, TF over GST control)"
same,binding signal,CRX,"1.22 fold enrichment (6-mer frequency, TF over GST control)"
same,binding signal,ETV1,"1.2 fold enrichment (6-mer frequency, TF over GST control)"
